Measured values taken from PubChem BioAssay AID1069 (NMMLSC, 2008).
The source made the active and inactive calls.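 How the source made its calls: active means high combined rank on largest and smallest cell-count-weighted shift across three tests, rank score above 45, floors 50 and 25 (some results past the limit were not filed as active); inactive means the rest.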

Assay: activators of LNCaP cell differentiation, retest, confirmation, side scatter shift, flow cytometry (AID 1069);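 further: LNCaP human prostate cancer cells in low-serum medium with charcoal-stripped FBS; percent of cells with raised granularity gated so DMSO controls show 10%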
Settings: 4 d, at 100 µM, active compounds read high

Row | Compound | side scatter shift
1 | O=C(CSc1nc2c(c(=O)n1-c1ccc(F)cc1)SCC2)NCC1CCCO1 (stereo not given) | 19.8% (inactive)
2 | CCn1c(C(=O)NCCCN2CCc3ccccc3C2)cc2sccc21 | 12.5% (inactive)
3 | CC1CCCCN1CCNC(=O)c1ccc2c(=O)n(CCc3ccccc3)c(=O)[nH]c2c1 (stereo not given) | 59.5% (active)
4 | COc1ccc(-c2noc(CCC(=O)NCCCN3CCC(C)CC3)n2)cc1 | 23.8% (inactive)
5 | Cc1ccccc1-c1nc(CN2CCC(C(=O)NCCCN3CC(C)CC(C)C3)CC2)c(C)o1 (stereo not given) | 54.5% (active)
6 | Cc1ccc(Oc2ccc(S(=O)(=O)N3CCOCC3)cc2C(N)=O)c(-n2nc3ccccc3n2)c1 | 20% (inactive)
7 | Cc1cc(N2C(=O)C3C4C=CC(C4)C3C2=O)ccc1Br (stereo not given) | 9.6% (inactive)
8 | CCOC(=O)N1CCN(S(=O)(=O)c2ccc(C(=O)Nc3nc4ccccc4s3)cc2)CC1 | 11.7% (inactive)
9 | CC(C)n1c(=S)[nH]c2c1c(=O)[nH]c(=O)n2C | 8.1% (inactive)
10 | CCOC(=O)c1c(-c2ccc(C)o2)csc1NC(=O)CN1CCN(CC)CC1 | 22.2% (inactive)
11 | CCOC(=O)c1c(NCc2ccc3c(c2)OCO3)c2ccccc2[nH]c1=O | 12.8% (inactive)
12 | CCOc1ccc(C(=O)Nc2ccc(Cl)cn2)cc1Cl | 22% (inactive)
13 | Cc1nnc(NCc2n[nH]c(=O)c3ccccc23)c2ccccc12 | 46.8% (inactive)
14 | CCN(CCNC(=O)C1CCCN(Cc2nc(-c3ccc(OC)cc3)oc2C)C1)c1ccccc1 (stereo not given) | 27.8% (inactive)
15 | COc1ccc2cc3cc(C(=O)Nc4ccccc4N4CCN(C)CC4)oc3nc2c1 | 68.3% (active)
